These results are taken from PubChem BioAssay (EPA / NIEHS).

SMILES strings stand for the structures. Records with an inconclusive call do not appear. Calls of active or inactive are those of the source. How the source made its calls, unless noted: active means hit-call score of the fitted dose curve at least 0.9, where 1 is the maximum; inactive means score below 0.9.

Test [1] in a line: BSK_4H_Eotaxin3: BioMAP Diversity Plus: 4H Assay for Eotaxin 3 Biomarker Activity (AID 2283000).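 Further: CCL26 protein level quantified by ELISA in parallel with SRB cytotoxicity check.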 As to conditions: primary human endothelial cells (HUVEC); actives raise or lower the signal. Summed up: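 Readout is Eotaxin-3 (CCL26) level by ELISA in primary human umbilical vein endothelial cells harvested 24 h after chemical exposure; activity fitted in both directions against DMSO control.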

Test [2] deals with human Peroxisome Proliferator-activated Receptor alpha (PPARa), PPARA (gene 5465) (UniProt Q07869). Description: ATG_PPARa_TRANS: Attagene TRANS-FACTORIAL HepG2 Assay for human Peroxisome Proliferator-activated Receptor alpha (PPARa) (AID 2283001; active means hit-call score of the fitted dose curve at least 0.9, where 1 is the maximum;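 on AC50: potency for gain of reporter signal over DMSO so agonist or activator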). An outline of the steps:
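Reporter transcripts from GAL4-UAS units in transfected HepG2 were quantified 24 h after dosing. Detection used reverse transcription, PCR, fluorescent primer extension and capillary electrophoresis, with DMSO as baseline.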

Read-out in test [3]: Intercellular Adhesion Molecule 1 (ICAM1), ICAM1 (gene 3383)
Description: BSK_3C_ICAM1: BioMAP Diversity Plus: 3C Assay for Intercellular Adhesion Molecule 1 (ICAM1) Biomarker Activity (AID 2283003). As to conditions: primary human endothelial cells (HUVEC); actives raise or lower the signal. An outline of the steps:
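Primary human umbilical vein endothelial cells in the BioMAP 3C system were exposed to chemicals for 24 h, then ICAM-1 was quantified by ELISA. Activity was fitted bidirectionally against the DMSO negative control baseline.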

The target of test [4] is Retinoic acid receptor alpha (Homo sapiens) (UniProt P10276). Description: ATG_RARa_TRANS: Attagene TRANS-FACTORIAL HepG2 Assay for human Retinoic Acid Receptor alpha (RARa) (AID 2283005; active means hit-call score of the fitted dose curve at least 0.9, where 1 is the maximum). Summed up:
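Reporter transcripts, measured by RT-PCR with fluorescent labeling and capillary electrophoresis after 24 h dosing, reflect activity of an exogenous human RARa–GAL4 fusion in transiently transfected HepG2. Fitted for increase relative to DMSO.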

Test [5] can be described thus: BSK_3C_Proliferation: Cell Proliferation Assessment in the BioMAP Diversity Plus: 3C Assay (AID 2283006).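 On AC50: potency may reflect either rise or fall in cell number versus DMSO.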 As to conditions: primary human endothelial cells (HUVEC). Summed up:
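Human umbilical vein endothelial cells were grown sub-confluent and exposed to chemical for 48 h, then fixed with 10% TCA and stained with 0.1% sulforhodamine B; absorbance at 560 nm gave relative cell number, fitted bidirectionally against DMSO baseline.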

The target of test [6] is Nuclear receptor subfamily 1 group I member 2 (Homo sapiens) (UniProt O75469). Description: ATG_PXR_TRANS: Attagene TRANS-FACTORIAL HepG2 Assay for human Pregnane X Receptor (PXR) (AID 2283008; active means hit-call score of the fitted dose curve at least 0.9, where 1 is the maximum). Summed up: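 Fluorescence intensity of FAM-labelled, HpaI-digested reporter amplicons, separated by capillary electrophoresis, quantifies induction. HepG2 cells with PXR-Gal4 trans-reporter system were exposed 24 h; DMSO defines baseline.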
Nuclear receptor subfamily 1 group I member 2 (Homo sapiens), sequence (O75469 whole entry, looked up, the tested form may be a part): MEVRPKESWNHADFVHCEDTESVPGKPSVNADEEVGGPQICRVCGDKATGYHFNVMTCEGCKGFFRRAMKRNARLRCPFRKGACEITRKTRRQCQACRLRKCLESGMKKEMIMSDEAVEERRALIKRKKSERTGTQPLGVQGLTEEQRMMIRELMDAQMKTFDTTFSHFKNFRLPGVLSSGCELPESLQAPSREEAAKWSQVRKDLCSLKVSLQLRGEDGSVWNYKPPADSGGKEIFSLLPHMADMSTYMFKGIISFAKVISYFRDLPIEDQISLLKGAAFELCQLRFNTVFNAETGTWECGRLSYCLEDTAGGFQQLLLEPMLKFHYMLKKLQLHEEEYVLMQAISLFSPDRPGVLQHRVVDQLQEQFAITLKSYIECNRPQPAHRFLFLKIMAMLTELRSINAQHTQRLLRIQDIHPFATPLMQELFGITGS

Test [7] deals with human Retinoic Acid Receptor gamma (RARg), RARG (gene 5916) (UniProt P13631). Description: ATG_RARg_TRANS: Attagene TRANS-FACTORIAL HepG2 Assay for human Retinoic Acid Receptor gamma (RARg) (AID 2283009; active means hit-call score of the fitted dose curve at least 0.9, where 1 is the maximum). Summed up:
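HepG2 cells transiently transfected with multiplexed reporter units expressing chimeric RARg-GAL4 and GAL4-UAS-driven reporters; 24 h compound exposure. Reporter mRNA quantified by RT-PCR with fluorescent labelling and capillary electrophoresis; gain-of-signal fitted relative to DMSO baseline.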

Read-out in test [8]: E-selectin (Homo sapiens) (UniProt P16581)
Description: BSK_3C_Eselectin: BioMAP Diversity Plus: 3C Assay for Eselectin Biomarker Activity (AID 2283015).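 On outcome: cell surface E-selectin protein quantified by ELISA 24 h after dosing.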 As to conditions: primary human endothelial cells (HUVEC); actives raise or lower the signal. An outline of the steps: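 HUVEC, 3C stimulation; compound exposure 24 h; E-selectin by ELISA; gain- or loss-of-signal fitted bidirectionally vs DMSO baseline.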

Read-out in test [9]: Interleukin-1 alpha (IL1a), IL1A (gene 3552)
Put plainly: BSK_BE3C_IL1a: BioMAP Diversity Plus: BE3C Assay for Interleukin-1 alpha (IL1a) Biomarker Activity (AID 2283016). The conditions noted are these: primary human bronchial epithelial cells; actives raise or lower the signal. Summed up:
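Human primary bronchial epithelial cells (BE3C system) were dosed with compound and IL-1a measured by ELISA 24 h later. Activity was fitted bidirectionally against DMSO baseline; cytotoxicity was tracked in parallel cultures by SRB total-protein staining.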

Read-out in test [10]: Monocyte Chemoattractant Protein-1 (MCP1), CCL2 (gene 6347)
Description: BSK_3C_MCP1: BioMAP Diversity Plus: 3C Assay for Monocyte Chemoattractant Protein-1 (MCP1) Biomarker Activity (AID 2283017). The conditions noted are these: primary human endothelial cells (HUVEC); actives raise or lower the signal. Summed up:
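HUVEC, 3C system; 24 h chemical exposure; MCP-1 by ELISA; bidirectional curve fit vs DMSO baseline.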

Read-out in test [11]: Monocyte Chemoattractant Protein-1 (MCP1), CCL2 (gene 6347)
Description: BSK_4H_MCP1: BioMAP Diversity Plus: 4H Assay for Monocyte Chemoattractant Protein-1 (MCP1) Biomarker Activity (AID 2283018). As to conditions: primary human endothelial cells (HUVEC); actives raise or lower the signal. Summed up:
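Human umbilical vein endothelial cells (4H system) dosed with chemical; MCP-1 measured by ELISA 24 h after dosing. Bidirectional curve fitting against DMSO negative control as baseline; parallel SRB total-protein staining tracks overt cytotoxicity.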

Read-out in test [12]: Human Leukocyte Antigen - DR isotype (HLADR), HLA-DRA (gene 3122)
Put plainly: BSK_3C_HLADR: BioMAP Diversity Plus: 3C Assay for Human Leukocyte Antigen - DR isotype (HLADR) Biomarker Activity (AID 2283019).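 Further: ELISA of cell-surface HLA-DR on HUVEC 24 h after dosing.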 As to conditions: primary human endothelial cells (HUVEC); actives raise or lower the signal. An outline of the steps: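 HUVEC, 3C stimulation, 24 h post-dose; HLA-DR by ELISA; bidirectional curve fit vs DMSO baseline; gain or loss of signal scored.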

Read-out in test [13]: Interleukin-8 (IL8), CXCL8 (gene 3576)
Put plainly: BSK_3C_IL8: BioMAP Diversity Plus: 3C Assay for Interleukin-8 (IL8) Biomarker Activity (AID 2283020). As to conditions: primary human endothelial cells (HUVEC); actives raise or lower the signal. An outline of the steps:
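Primary human umbilical vein endothelial cells (3C system) were exposed to test chemical for 24 h, then IL-8 was quantified by ELISA. Responses were fitted bidirectionally against DMSO vehicle as baseline.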

Test [14] addresses human Peroxisome Proliferator-activated Receptor delta (PPARd), PPARD (gene 5467) (UniProt Q03181). Put plainly: ATG_PPARd_TRANS: Attagene TRANS-FACTORIAL HepG2 Assay for human Peroxisome Proliferator-activated Receptor delta (PPARd) (AID 2283002; active means hit-call score of the fitted dose curve at least 0.9, where 1 is the maximum). Summed up:
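Read-out is induced reporter mRNA, quantified by RT-PCR with fluorescent labelling and capillary electrophoresis after 24 h dosing. Cells are HepG2 transiently carrying multiple GAL4-UAS reporter units driven by exogenous NR-GAL4 chimeras; DMSO serves as baseline.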

In test [15] the target is human Retinoic Acid Receptor beta (RARb), RARB (gene 5915) (UniProt P10826). Put plainly: ATG_RARb_TRANS: Attagene TRANS-FACTORIAL HepG2 Assay for human Retinoic Acid Receptor beta (AID 2283004; active means hit-call score of the fitted dose curve at least 0.9, where 1 is the maximum). An outline of the steps: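 Readout is reporter mRNA induction: RNA reverse-transcribed, PCR-amplified, FAM-labelled, HpaI-cut and resolved by capillary electrophoresis. Transiently transfected HepG2 cells carrying exogenous NR–Gal4 chimeras were dosed for 24 h; activity fitted upward relative to DMSO.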
human Retinoic Acid Receptor beta (RARb), RARB (gene 5915), sequence (P10826 whole entry, looked up, the tested form may be a part): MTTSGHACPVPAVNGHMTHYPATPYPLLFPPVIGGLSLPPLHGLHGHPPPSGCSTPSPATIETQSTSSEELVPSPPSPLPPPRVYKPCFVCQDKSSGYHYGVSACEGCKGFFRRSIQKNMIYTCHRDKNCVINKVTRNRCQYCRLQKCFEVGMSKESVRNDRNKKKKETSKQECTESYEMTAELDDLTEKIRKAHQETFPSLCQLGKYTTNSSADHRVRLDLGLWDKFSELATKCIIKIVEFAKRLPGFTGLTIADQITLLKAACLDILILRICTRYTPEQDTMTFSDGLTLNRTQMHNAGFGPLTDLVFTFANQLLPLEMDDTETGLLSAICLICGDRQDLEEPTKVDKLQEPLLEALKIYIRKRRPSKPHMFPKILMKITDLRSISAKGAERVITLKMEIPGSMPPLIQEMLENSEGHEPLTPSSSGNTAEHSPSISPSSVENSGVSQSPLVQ

Test [16] concerns the target Peroxisome proliferator-activated receptor gamma (Homo sapiens) (UniProt P37231). Put plainly: ATG_PPARg_TRANS: Attagene TRANS-FACTORIAL HepG2 Assay for human Peroxisome Proliferator-activated Receptor-gamma (PPARg) (AID 2283007; active means hit-call score of the fitted dose curve at least 0.9, where 1 is the maximum). Summed up: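 Twenty-four hours after chemical dosing of transiently transfected HepG2 cells, isolated RNA was converted to cDNA, reporter sequences amplified and 6-FAM-labelled, then HpaI-digested and analysed by capillary electrophoresis. Signal increase against DMSO was fitted.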

The target in test [17] is Retinoic acid receptor RXR-alpha (Homo sapiens) (UniProt P19793). Description: ATG_RXRa_TRANS: Attagene TRANS-FACTORIAL HepG2 Assay for human Retinoid X Receptor alpha (RXRa) (AID 2283012; active means hit-call score of the fitted dose curve at least 0.9, where 1 is the maximum). An outline of the steps:
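HepG2 cells transiently transfected with multiplexed GAL4-UAS reporter units and chimeric NR-GAL4 fusions, dosed 24 h. Reporter mRNA measured by RT-PCR, FAM labelling, HpaI digestion and capillary electrophoresis; gain-of-signal fitted relative to DMSO baseline.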

The target of test [18] is human Retinoid X Receptor beta (RXRb), RXRB (gene 6257) (UniProt P28702). Put plainly: ATG_RXRb_TRANS: Attagene TRANS-FACTORIAL HepG2 Assay for human Retinoid X Receptor beta (RXRb) (AID 2283013; active means hit-call score of the fitted dose curve at least 0.9, where 1 is the maximum). Summed up: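 HepG2 cells transiently transfected with multiplexed reporter units driven by GAL4-UAS and exogenous chimeric NR-Gal4 proteins; treated 24 h. Reporter mRNA measured by RT-PCR, 6-FAM labelling and capillary electrophoresis; gain-of-signal fitted versus DMSO baseline.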
human Retinoid X Receptor beta (RXRb), RXRB (gene 6257), sequence (P28702 whole entry, looked up, the tested form may be a part): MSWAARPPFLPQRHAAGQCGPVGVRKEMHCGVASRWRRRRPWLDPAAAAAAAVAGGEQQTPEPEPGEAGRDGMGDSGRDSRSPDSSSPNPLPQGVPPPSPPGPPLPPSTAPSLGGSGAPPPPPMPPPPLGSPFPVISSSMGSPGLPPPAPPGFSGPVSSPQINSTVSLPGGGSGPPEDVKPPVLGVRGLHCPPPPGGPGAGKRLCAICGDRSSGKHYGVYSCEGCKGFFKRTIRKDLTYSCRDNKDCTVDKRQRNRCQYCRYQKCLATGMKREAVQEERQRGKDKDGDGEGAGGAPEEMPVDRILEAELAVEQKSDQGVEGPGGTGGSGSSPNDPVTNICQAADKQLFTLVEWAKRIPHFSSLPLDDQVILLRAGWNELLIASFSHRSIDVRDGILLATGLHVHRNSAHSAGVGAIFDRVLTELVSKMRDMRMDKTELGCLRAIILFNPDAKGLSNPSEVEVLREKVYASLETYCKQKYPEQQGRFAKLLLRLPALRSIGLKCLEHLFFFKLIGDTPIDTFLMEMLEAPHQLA

The target in test [19] is human Thyroid Receptor alpha (THRa1), THRA (gene 7067) (UniProt P10827). Put plainly: ATG_THRa1_TRANS: Attagene TRANS-FACTORIAL HepG2 Assay for human Thyroid Receptor alpha (THRa1) (AID 2283014; active means hit-call score of the fitted dose curve at least 0.9, where 1 is the maximum). Summed up: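 Transient HepG2 transfection, NR-Gal4 chimera driving GAL4-UAS reporters; 24 h compound exposure; total RNA, oligo(dT) RT, PCR, fluorescent primer extension, capillary electrophoresis. Upward direction vs DMSO control.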

In test [20] the target is human RAR-related Orphan Receptor gamma (RORg), RORC (gene 6097) (UniProt P51449). Description: ATG_RORg_TRANS: Attagene TRANS-FACTORIAL HepG2 Assay for human RAR-related Orphan Receptor gamma (RORg) (AID 2283011; active means hit-call score of the fitted dose curve at least 0.9, where 1 is the maximum). Summed up: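 Transient MRTU transfection of HepG2 (TRANS format, exogenous NR-Gal4 chimera). 24 h dosing. Total RNA → oligo(dT) RT → PCR → 6-FAM labelling → HpaI cut → CE. Gain vs DMSO.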
human RAR-related Orphan Receptor gamma (RORg), RORC (gene 6097), sequence (P51449 whole entry, looked up, the tested form may be a part): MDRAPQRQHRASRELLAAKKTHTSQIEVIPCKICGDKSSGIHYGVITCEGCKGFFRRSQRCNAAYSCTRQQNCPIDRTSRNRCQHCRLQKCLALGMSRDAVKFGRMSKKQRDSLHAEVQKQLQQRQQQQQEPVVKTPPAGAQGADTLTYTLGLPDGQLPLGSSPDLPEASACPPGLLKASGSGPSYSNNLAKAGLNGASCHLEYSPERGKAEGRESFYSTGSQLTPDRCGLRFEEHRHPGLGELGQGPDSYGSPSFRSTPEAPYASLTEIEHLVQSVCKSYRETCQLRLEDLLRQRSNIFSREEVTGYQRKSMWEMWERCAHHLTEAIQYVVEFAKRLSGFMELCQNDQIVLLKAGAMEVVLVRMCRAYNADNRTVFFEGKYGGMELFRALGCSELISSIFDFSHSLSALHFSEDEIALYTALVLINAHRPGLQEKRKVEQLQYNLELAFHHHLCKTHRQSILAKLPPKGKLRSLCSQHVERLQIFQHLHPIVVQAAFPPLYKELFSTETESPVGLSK

One may read the AC50 as the concentration at which the activity in the assay is half-maximal.

E-selectin (Homo sapiens), sequence (P16581 whole entry, looked up): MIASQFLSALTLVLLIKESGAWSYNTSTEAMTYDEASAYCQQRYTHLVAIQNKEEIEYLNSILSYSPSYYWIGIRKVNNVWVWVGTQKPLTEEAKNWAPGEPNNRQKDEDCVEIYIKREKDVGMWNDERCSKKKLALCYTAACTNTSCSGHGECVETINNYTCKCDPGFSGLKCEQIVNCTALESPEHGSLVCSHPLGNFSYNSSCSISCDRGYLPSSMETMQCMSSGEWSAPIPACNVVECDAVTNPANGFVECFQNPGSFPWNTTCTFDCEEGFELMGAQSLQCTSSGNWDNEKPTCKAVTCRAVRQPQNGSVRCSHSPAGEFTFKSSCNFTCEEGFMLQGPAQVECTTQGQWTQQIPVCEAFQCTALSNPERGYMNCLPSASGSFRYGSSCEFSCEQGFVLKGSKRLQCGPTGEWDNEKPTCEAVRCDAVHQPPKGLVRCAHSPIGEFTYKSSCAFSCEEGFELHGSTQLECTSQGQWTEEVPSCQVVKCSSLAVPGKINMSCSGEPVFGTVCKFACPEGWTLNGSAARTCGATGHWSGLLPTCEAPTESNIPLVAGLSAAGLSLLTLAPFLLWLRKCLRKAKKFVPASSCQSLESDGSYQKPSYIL
Retinoic acid receptor RXR-alpha (Homo sapiens), sequence (P19793 whole entry, looked up, the tested form may be a part): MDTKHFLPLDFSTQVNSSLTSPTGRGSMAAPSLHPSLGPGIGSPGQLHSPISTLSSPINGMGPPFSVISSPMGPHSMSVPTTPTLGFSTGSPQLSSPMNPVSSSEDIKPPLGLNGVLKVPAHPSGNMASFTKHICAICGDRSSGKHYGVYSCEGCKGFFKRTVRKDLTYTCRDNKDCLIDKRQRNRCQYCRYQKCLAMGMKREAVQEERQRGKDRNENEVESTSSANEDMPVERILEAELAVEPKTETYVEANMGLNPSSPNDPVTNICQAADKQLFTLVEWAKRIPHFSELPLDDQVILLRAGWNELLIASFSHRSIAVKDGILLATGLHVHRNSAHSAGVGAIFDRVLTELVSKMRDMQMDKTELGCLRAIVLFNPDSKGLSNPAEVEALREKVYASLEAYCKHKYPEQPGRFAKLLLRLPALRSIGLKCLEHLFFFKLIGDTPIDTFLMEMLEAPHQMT
Peroxisome proliferator-activated receptor gamma (Homo sapiens), sequence (P37231 whole entry, looked up): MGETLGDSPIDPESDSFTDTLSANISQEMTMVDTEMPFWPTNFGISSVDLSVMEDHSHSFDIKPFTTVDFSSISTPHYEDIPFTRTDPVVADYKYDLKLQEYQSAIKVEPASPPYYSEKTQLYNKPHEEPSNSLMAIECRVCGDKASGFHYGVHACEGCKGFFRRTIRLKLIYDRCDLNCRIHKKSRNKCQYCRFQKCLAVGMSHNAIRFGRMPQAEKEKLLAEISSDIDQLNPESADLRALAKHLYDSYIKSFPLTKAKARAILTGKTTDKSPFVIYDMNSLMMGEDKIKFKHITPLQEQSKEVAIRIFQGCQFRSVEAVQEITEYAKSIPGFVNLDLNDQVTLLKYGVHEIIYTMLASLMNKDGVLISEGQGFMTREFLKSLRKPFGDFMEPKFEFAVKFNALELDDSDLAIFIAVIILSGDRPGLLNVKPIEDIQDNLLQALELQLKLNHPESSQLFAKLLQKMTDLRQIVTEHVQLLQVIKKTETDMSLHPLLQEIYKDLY
human Retinoic Acid Receptor gamma (RARg), RARG (gene 5916), sequence (P13631 whole entry, looked up, the tested form may be a part): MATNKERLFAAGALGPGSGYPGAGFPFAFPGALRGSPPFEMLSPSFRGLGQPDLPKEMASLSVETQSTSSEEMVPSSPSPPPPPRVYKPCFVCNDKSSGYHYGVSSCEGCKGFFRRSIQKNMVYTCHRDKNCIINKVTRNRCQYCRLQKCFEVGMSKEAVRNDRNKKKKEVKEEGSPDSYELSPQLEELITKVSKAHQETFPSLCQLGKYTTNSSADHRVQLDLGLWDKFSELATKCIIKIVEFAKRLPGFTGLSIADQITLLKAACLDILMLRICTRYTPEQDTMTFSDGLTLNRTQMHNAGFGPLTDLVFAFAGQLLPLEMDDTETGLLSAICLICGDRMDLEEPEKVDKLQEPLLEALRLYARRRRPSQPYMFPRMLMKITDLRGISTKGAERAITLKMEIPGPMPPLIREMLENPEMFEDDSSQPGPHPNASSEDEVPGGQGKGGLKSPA
Retinoic acid receptor alpha (Homo sapiens), sequence (P10276 whole entry, looked up, the tested form may be a part): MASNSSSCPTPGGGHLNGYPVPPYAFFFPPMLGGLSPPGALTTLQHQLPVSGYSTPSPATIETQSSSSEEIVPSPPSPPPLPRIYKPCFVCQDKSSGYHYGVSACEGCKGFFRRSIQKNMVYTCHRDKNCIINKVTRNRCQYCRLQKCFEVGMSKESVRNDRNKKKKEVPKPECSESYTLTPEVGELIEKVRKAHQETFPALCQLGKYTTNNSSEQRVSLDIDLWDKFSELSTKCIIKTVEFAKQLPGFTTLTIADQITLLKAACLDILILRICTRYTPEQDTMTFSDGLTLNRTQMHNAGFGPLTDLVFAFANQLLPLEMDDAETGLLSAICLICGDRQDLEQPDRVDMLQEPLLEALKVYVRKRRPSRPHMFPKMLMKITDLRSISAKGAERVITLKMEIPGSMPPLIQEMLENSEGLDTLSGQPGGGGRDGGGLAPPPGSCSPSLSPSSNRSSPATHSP
human Peroxisome Proliferator-activated Receptor delta (PPARd), PPARD (gene 5467), sequence (Q03181 whole entry, looked up, the tested form may be a part): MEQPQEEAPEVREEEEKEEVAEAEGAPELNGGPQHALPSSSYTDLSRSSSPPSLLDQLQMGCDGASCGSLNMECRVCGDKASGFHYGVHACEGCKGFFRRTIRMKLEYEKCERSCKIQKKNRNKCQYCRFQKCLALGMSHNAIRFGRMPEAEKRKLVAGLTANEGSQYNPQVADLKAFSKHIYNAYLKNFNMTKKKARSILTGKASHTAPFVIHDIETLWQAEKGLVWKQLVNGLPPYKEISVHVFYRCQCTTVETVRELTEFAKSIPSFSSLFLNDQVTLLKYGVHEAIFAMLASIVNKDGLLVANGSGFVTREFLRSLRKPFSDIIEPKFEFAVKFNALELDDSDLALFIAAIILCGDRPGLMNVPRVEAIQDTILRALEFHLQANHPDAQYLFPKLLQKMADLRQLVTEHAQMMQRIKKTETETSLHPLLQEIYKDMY

With `OC[C@@H](O)[C@@H](O)[C@H](O)[C@H](O)CO`, the result in test [1], in test [2], in test [3], in test [4], in test [5] and in test [6] was inactive. The compound was called inactive in [7], in [8], in [9], in test [10], in [11] and in test [12]. The outcome in test [13] was inactive.
As to `Nc1ccccc1N`, the outcome in test [1], in test [14], in test [3], in test [15], in [4] and in test [16] was inactive. Moreover, the compound was classed as inactive in [6], in test [7], in test [17], in test [18], in [19] and in test [9]. For the same compound, the outcome in test [10] and in [11] was inactive. Besides, the AC50 in test [5] is 9.14 µM (active); in test [8] it was 17.2 µM (active).
As to `CC(=O)OC/C=C(\C)CCC=C(C)C`, the result in test [1], in test [14], in [3], in [5], in test [16] and in [6] was inactive. The compound was called inactive in [20], in test [17], in [18], in test [8], in test [9] and in [10]. For the same compound, the result in test [11], in test [12] and in [13] was inactive.
With `Cc1oc(-c2ccccc2)nc1CCOc1cccc2c1ccn2CCC(=O)O`, the result in test [1], in [3], in test [15], in test [4], in test [5] and in test [7] was inactive. Also, the compound was classed as inactive in test [20], in test [8], in test [9], in [10], in [11] and in test [12]. Moreover, the AC50 in test [2] was 3.95 µM (active); in [14], 4.28 µM (active); in [16] it was 0.0142 µM (active); in test [6] it was 10.9 µM (active); in [17] it was 44.9 µM (active); in test [18], 8.2 µM (active).
For the compound `Cc1ccccc1Cl`, the outcome in test [1], in test [14], in test [3], in [5], in test [6] and in test [18] was inactive. Also, the result in test [19], in test [8], in [9], in test [10], in test [11] and in test [12] was inactive.
Consider `NS(=O)(=O)c1cc2c(cc1Cl)NCNS2(=O)=O`, for which the outcome in [1], in [3], in [5], in test [16], in [6] and in test [20] was inactive. Further, the outcome in test [17], in test [18], in test [8], in [9], in test [10] and in test [11] was inactive. In addition, the result in test [13] was inactive.
On to `NCC1(Cc2noc(=O)[nH]2)CCCCC1`, for which the outcome in test [1], in test [3], in test [15], in test [5], in test [6] and in test [20] was inactive. Moreover, the outcome in [17], in [8], in test [9], in test [10], in [12] and in test [13] was inactive.
On to `Cc1nc(C)nc(N2C[C@@H](C)N(c3ccnc([C@@H](C)O)n3)[C@@H](C)C2)n1`, for which the outcome in test [1], in [3], in test [5], in [7], in [17] and in test [8] was inactive. For the same compound, the result in test [9] and in [10] was inactive. In addition, the AC50 in test [6] was 82.4 µM (active).
